Measured values taken from PubChem BioAssay (NCI).
The panel holds about 83,000 compounds, 20% with a hit somewhere; the sample as a whole holds those more often.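 A percent growth of 40 corresponds to 60% growth inhibition; 0 means no net growth; -100 means all cells died. Active threshold: below 10.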 A number with no mark means an inactive call. Activity calls are given as the source filed them.

Experiments:
Assay in all cases: NCI-60 one-dose screen, 48 h (100 = growth as untreated, 0 = no growth, -100 = all killed)
Conditions in all cases: 10 µM unless noted
K-562 leukemia = tested on: K-562 leukemia
MALME-3M melanoma = tested on: MALME-3M melanoma
MDA-MB-231 breast = tested on: MDA-MB-231 breast
RXF 393 renal = tested on: RXF 393 renal
SF-295 CNS = tested on: SF-295 CNS
SF-539 CNS = tested on: SF-539 CNS
UACC-257 melanoma = tested on: UACC-257 melanoma
M14 melanoma = tested on: M14 melanoma
SF-268 CNS = tested on: SF-268 CNS

Row | Compound | growth (K-562 leukemia) | growth (MALME-3M melanoma) | growth (MDA-MB-231 breast) | growth (RXF 393 renal) | growth (SF-295 CNS) | growth (SF-539 CNS) | growth (UACC-257 melanoma) | growth (M14 melanoma) | growth (SF-268 CNS)
1 | COC(=O)c1ccc(NC(N)=NCCC(C)(C)c2ccc(C(F)(F)F)cc2)nc1 | 1.24% (active) | -30.9% (active) | 42.7% | 58.7% | 29.5% | 79.3% | 38.8% | -40% (active) | 
2 | COC(=O)c1cc(Cl)cc([N+](=O)[O-])c1O | 68.9% | 114% | 123% | 97.1% | 101% | 107% | 100% | 94.9% | 112%
3 | CCOC(=O)NNc1cccc(Cl)c1 | 102% | 93.6% | 76.3% | 100% | 109% | 99.8% | 103% | 104% | 110%
4 | COc1ccc(Br)c2ccccc12 | 94.3% | 121% | 123% | 109% | 110% | 109% | 100% | 101% | 108%
5 | O=C1C=CC(=O)N1c1cccc(N2C(=O)C=CC2=O)c1 | 104% | -36.4% (active) | 107% | -2.87% (active) | 102% | 104% | 96.8% | 98.8% | 108%
6 | c1ccc(C2=Nc3ccccc3SC2)cc1 | 124% | 99.3% | 101% | 129% | 97.2% | 103% | 105% | 103% | 
7 | CCCCCCCCCC1=NC(C)(C)CN1C(C)(C)CO | -25.3% (active) | 106% | 88.1% | 167% | 122% | 87.3% | 121% | 113% | 94%
8 | CCN(CC)c1ccc(C(=N)c2ccc(N(C)C)cc2)cc1 | 4.01% (active) | 31.9% | 17.8% | 12.8% | -13.1% (active) | -37.4% (active) | -3.29% (active) | -44.4% (active) | 
9 | O=C(O)c1cn(-c2ccccc2)nc1-c1ccc(O)cc1 | 100% | 105% | 95.7% | 108% | 92.8% | 101% | 85.1% | 91.8% | 
10 | CO[C@@]12[C@@H]3NC3CN1C1=C(C(=O)C(N)=C(C)C1=O)[C@@H]2COC(N)=O (some centres not stated) | 28.7% | -12% (active) | 67.5% | 11.9% | 5.61% (active) | 11.8% | -11.7% (active) | 2.4% (active) | 
11 | COc1cc(-c2nc(-c3nc4cc(C(=O)c5ccccc5)ccc4[nH]3)cc3c2[nH]c2ccccc23)cc(OC)c1OC | 80.3% | 102% | 86.4% | 93.8% | 77.1% | 80.6% | 109% | 85.8% | 99.5%
12 | COc1cc(/C=C/C(=O)c2c(C)nc3ccccc3c2C)ccc1OCCCOc1cc2c(cc1OC)C(=O)N1CCC[C@H]1C=N2 | -10.8% (active) | -37.2% (active) | -35.6% (active) | -83.7% (active) | -47.6% (active) | -87% (active) | -1.91% (active) | -45.2% (active) | -47.9% (active)
13 | COc1cc(/C=C2\C(=O)Nc3ccc(N(C)C)cc32)cc(OC)c1OC | 21.8% | 37.2% | 24.3% | -45% (active) | 7.29% (active) | 10.3% | -11% (active) | -3.91% (active) | 
14 | O=C1C=CC(=O)N1CO | -29.9% (active) | 130% | 109% | 168% | 131% | 111% | 109% | 109% | 111%
15 | Oc1ccc(CCCCCCc2ccc(O)cc2)cc1 | 102% | 92.8% | 65.3% | 60.4% | 65.1% | 42% | 91.4% | 41.8% | 65.2%
16 | CCCCOc1ncnc2nc[nH]c12 | 95.4% | 103% | 115% | 97.7% | 110% | 102% | 101% | 106% | 
17 | Clc1ccccc1Nc1nnc(-c2ccncc2)s1 | 101% | 109% | 108% | 107% | 88.7% | 108% | 108% | 104% | 105%
18 | CCCCC(CCc1ccccn1)C(=O)c1ccccc1 (configuration not stated) | 116% | 119% | 104% | 109% | 104% | 107% | 123% | 108% | 122%
19 | CSCCC1NC(=O)C(C(C)=Nc2ccccc2)=C1O (configuration not stated) | 124% | 112% | 109% | 109% | 97.7% | 119% | 113% | 103% | 111%
20 | COc1cc2c(cc1I)-c1c(cc(OC)c(OC)c1OC)CC[C@@H]2NC(C)=O | 9.91% (active) | 72.4% | -6.61% (active) | 29.8% | -1.65% (active) | -30.6% (active) | 56.7% | -12.9% (active) | 
